Screening results (PubChem BioAssay)
GPR151 activ – activators of human GPR151, primary screen, cell-based, PathHunter beta-arrestin, luminescence; G-protein coupled receptor 151 (Homo sapiens), Q8TDV0; PathHunter beta-arrestin GPR151 cells; activation, % at 11.2 µM; 650,000 compounds, 1% hits; AID 1508602, 2020; in the data active = activation above about 4.9%;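 also: 0% = median of compound wells and 100% = cells with positive control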
TEAD-YAP block – TEAD-YAP interaction inhibition, primary screen, TEAD-YAP interaction inhibitor project, luminescence, HEK-TIYL cells | TEAD-Gal4/YAP UAS-luciferase luminescence | 640,000 compounds, 1.4% hits | inhibition, % at 9.12 µM; in the data active = inhibition above about 32%;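 also: 0% = median of test compound wells and 100% = reference inhibitor wells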
MITF inh – MITF inhibitors, primary screen, biochemical, AlphaScreen, human. 650,000 compounds, 0.91% hits. AID 1259374, 2018. AlphaScreen MITF homodimerization, bead proximity signal. Microphthalmia-associated transcription factor (Homo sapiens), O75030. inhibition, % at 2.6 µM; in the data active = inhibition above about 50%;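 also: 0% = vehicle wells with protein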
Target sequence (O75030 whole entry, looked up): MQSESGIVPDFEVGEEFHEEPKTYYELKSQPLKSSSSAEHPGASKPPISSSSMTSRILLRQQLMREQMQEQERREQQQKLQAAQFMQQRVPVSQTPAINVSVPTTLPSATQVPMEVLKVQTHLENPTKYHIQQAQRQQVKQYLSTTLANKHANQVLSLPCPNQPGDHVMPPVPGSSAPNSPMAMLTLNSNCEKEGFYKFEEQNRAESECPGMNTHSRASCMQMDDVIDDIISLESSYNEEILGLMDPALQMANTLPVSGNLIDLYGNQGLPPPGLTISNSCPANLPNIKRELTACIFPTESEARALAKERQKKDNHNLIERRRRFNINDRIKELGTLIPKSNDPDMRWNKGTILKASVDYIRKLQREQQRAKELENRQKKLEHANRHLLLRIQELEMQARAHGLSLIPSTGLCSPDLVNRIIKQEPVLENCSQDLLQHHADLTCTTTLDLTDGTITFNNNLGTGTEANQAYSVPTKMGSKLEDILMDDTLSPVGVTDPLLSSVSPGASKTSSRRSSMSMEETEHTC
FBW7 act – FBW7 E3 ligase activators, primary screen, biochemical, AlphaScreen, human | AlphaScreen FBW7–phospho-cyclin E peptide binding, activator screen | normalized activity (activation), % at 26.1 µM | 650,000 compounds, 0.13% hits; in the data active = normalized activity above about 1.9%;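 also: purified mutant Fbw7 with reduced substrate affinity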
MITF confirm – MITF inhibitors, retest of hits, confirmation, biochemical, AlphaScreen, triplicate; AID 1259372, 2018; inhibition, % at 2.6 µM; AlphaScreen MITF homodimerization, biotin/His-MITF beads; 4,700 compounds, 16% hits; shares compounds with MITF inh;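 active = inhibition above a cutoff derived from the DMSO control wells, cut at about 28% in these data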;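 also: 0% = MITF dimer wells with DMSO only; inhibitors lower the bead chemiluminescence by keeping MITF from dimerizing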
AS interf DR – AlphaScreen optical interference compounds, dose response, counter-screen, biochemical, HTS; shares compounds with MITF inh; AlphaScreen optical interference counterscreen, cell-free; IC50, µM; 480 compounds, 6% hits; call rule not given here
AlphaScreen intf2 – AlphaScreen optical interference compounds, counter-screen for MITF inhibitor project, biochemical, triplicate | shares compounds with MITF inh | LysRS AlphaScreen counterscreen, signal interference | inhibition, % at 2.6 µM | 4,700 compounds, 7.6% hits;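 active = inhibition above a cutoff derived from the DMSO control wells, cut at about 30% in these data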
Active calls of the source: *; / = not tested or not shown. Compounds with a hit are over-represented: about 3.5% of the library has one in this group of screens.

SMILES | GPR151 activ | TEAD-YAP block | MITF inh | FBW7 act | MITF confirm | AlphaScreen intf2 | others
CCC(CC)N1CCN(Cc2ccc(OC)cc2)CC1 | 0 | 0 | 54* | 0 | -6 | -8
OCCN1CCN(Cc2cccc(Br)c2)CC1 | 0 | 7 | 91* | 0 | 0 | 1
Fc1ccc(CNCCc2c[nH]c3ccccc23)cc1F | -2 | 6 | 54* | 0 | 1 | -2
Cc1ccc(C(=O)NC(N)C(Cl)Cl)cc1 (stereo not given) | 0 | 1 | -17 | 0 | / | /
Brc1cccc(CN2CCN(Cc3ccc4c(c3)OCO4)CC2)c1 | 1 | 3 | 64* | 0 | -3 | 7
Fc1ccc(CN2CCN(Cc3ccc(Cl)cc3)CC2)cc1 | 0 | 10 | 68* | 0 | 2 | 16
COc1ccc(CN2CCN(Cc3cccc(C)c3)CC2)cc1 | -2 | 4 | 31 | 0 | / | /
CCOc1cc(CN2CCN(C(CC)CC)CC2)ccc1OC | 0 | 4 | 78* | 0 | 1 | -5
N#CC(c1c[nH]c2ccccc12)N1CCCCCC1 (stereo not given) | 0 | 5 | -1 | 0 | / | /
Cc1cccc(CN2CCN(Cc3ccccc3Cl)CC2)c1 | 0 | -2 | 51* | 0 | 10 | 15
CC(=O)c1ccc(N2CCN(Cc3ccccc3F)CC2)cc1 | 1 | -1 | 51* | 1 | -4 | 4
CCN1CCN(Cc2ccc(OC)cc2)CC1 | 0 | -5 | -7 | 0 | / | /
CCCC(=O)Nc1ccc2nc(C)n(-c3ccccc3)c(=O)c2c1 | 3 | -3 | 8 | 0 | / | /
COc1ccc(CN2CCN(Cc3ccc(C)cc3)CC2)cc1 | 0 | 6 | 80* | 0 | 1 | 8
COc1ccc(C2=NOC(C(=O)N3CCC4(CC3)OCCO4)C2)cc1 (stereo not given) | 0 | -3 | 11 | 0 | / | /
COc1ccccc1CN1CCN(Cc2ccccc2Cl)CC1 | 1 | 1 | 82* | 0 | 1 | 15
CC(C)N1CCN(Cc2ccc([N+](=O)[O-])cc2)CC1 | 0 | -6 | 67* | 0 | 5 | 6
Cc1c(Cl)cccc1-n1c(/C=C/c2cccc(F)c2)nc2ccccc2c1=O | 0 | 6 | 7 | 0 | / | /
COc1ccc2c(c1)c(C(=O)OCC(N)=O)c(C)n2C1CCCCC1 | 1 | 10 | 6 | 0 | / | /
Fc1ccccc1CN1CCN(Cc2ccccc2Cl)CC1 | 1 | 7 | 65* | 0 | 5 | 18
Fc1cccc(CN2CCN(Cc3ccc4c(c3)OCO4)CC2)c1 | 0 | -3 | 56* | 0 | -2 | 3
O=c1c2ccccc2nc(/C=C/c2ccccc2)n1-c1ccccc1 | 0 | -4 | 6 | 0 | / | /
CCC1(c2ccccc2)C(=O)NC(=O)N(CN2CCCCC2)C1=O (stereo not given) | 2 | 1 | 6 | 0 | / | /
OCCN1CCN(Cc2ccc(Br)cc2)CC1 | 1 | 7 | 67* | 0 | -3 | 3
Cc1cccc(CN2CCN(Cc3ccccc3F)CC2)c1 | -1 | -2 | 79* | 0 | 10 | 12
SMILES | GPR151 activ | TEAD-YAP block | MITF inh | FBW7 act | MITF confirm | AlphaScreen intf2 | others
CCc1ccc(CN2CCN(C(=O)Cc3ccccc3)CC2)cc1 | 0 | 11 | 33 | 0 | / | /
CCC(CC)N1CCN(Cc2ccc(OC)c(OC)c2OC)CC1 | -1 | 10 | 74* | 0 | 1 | 4
Cc1ccc(CN2CCN(Cc3cccc(C)c3)CC2)cc1 | 1 | 7 | 64* | 0 | 9 | 18
CN(C)S(=O)(=O)c1ccc(C(=O)Nc2ccc(Br)cc2C(=O)c2ccccc2Cl)cc1 | 0 | 3 | 31 | 0 | / | /
CC(C)N1CCN(Cc2ccc(F)cc2)CC1 | 1 | 6 | 55* | 0 | -3 | -1
COc1ccc(CN2CCN(Cc3ccc(Cl)cc3)CC2)cc1 | 0 | 7 | 83* | 0 | 8 | 5
O=C(Cc1ccccc1)N1CCN(Cc2cccc(F)c2)CC1 | 1 | 3 | 54* | 0 | -2 | 13
Fc1ccc(CN2CCN(Cc3ccccc3F)CC2)cc1 | 2 | -13 | 78* | 0 | -7 | -3
Cc1ccccc1CN1CCN(C(C)C)CC1 | -2 | -8 | 78* | 0 | -7 | 1
COc1cccc(N2CCN(Cc3ccccc3[N+](=O)[O-])CC2)c1 | -1 | 6 | 41 | 0 | / | /
CC(=O)[C@H]1CCC2C3CC[C@H]4C[C@H](O)CC[C@]4(C)C3CC[C@@]21C (stereo not given in full) | 4 | -6 | -9 | 0 | / | /
COc1ccc(CC2NCCc3cc(OC)c(OC)cc32)cc1OC (stereo not given) | -1 | -1 | 84* | 0 | 101* | 4 | AS interf DR=3.4*
O=C(O)C1=CC2c3ccccc3C1c1ccccc12 | 0 | -9 | 7 | 0 | / | /
CCOc1ccc(CN2CCN(c3ccccc3)CC2)cc1 | 3 | -8 | 35 | 0 | / | /
O=c1c2ccccc2nc(/C=C\c2ccccc2F)n1-c1ccc(F)cc1F | -2 | -5 | 12 | 1 | / | /
CN1C(=O)NC(=O)C(CCc2ccncc2)(CCc2ccncc2)C1=O | 1 | 5 | 11 | 0 | / | /
CCN1CCN(Cc2cc(F)ccc2F)CC1 | -1 | 6 | 62* | 0 | -5 | -2
CCOC(=O)c1c(C)n(C(C)C)c2ccc(OC)cc12 | 0 | 2 | 1 | 0 | / | /
Cc1ccccc1C1N(c2ccccn2)C(=O)C2CCCN21 (stereo not given) | 0 | 4 | 13 | 0 | / | /
COc1ccc(CN2CCN(C(=O)COc3ccc(Cl)cc3)CC2)cc1OCc1ccccc1 | 1 | 9 | 59* | 0 | 3 | 11
Cc1cccc(CN2CCN(C(=O)Cc3ccccc3)CC2)c1 | 1 | 6 | 37 | 0 | / | /
CCOC(=O)C1=C(c2ccccc2)OC(N)=C(C#N)C12C(=O)Nc1ccccc12 (stereo not given) | 0 | 3 | -4 | 0 | / | /
CCCCn1c(C)c(C(=O)OCC)c2c(CN3CCN(C)CC3)c(O)ccc21 | 1 | -9 | 6 | 0 | / | /
CCOc1ccc(C(=O)C(CN2CCCC2)c2ccccc2)cc1 (stereo not given) | 0 | 4 | -22 | 0 | / | /
CCOc1cc(CN2CCN(C(C)C)CC2)ccc1OC | 0 | 10 | 55* | 0 | 9 | 11
COc1cccc(N2CCN(Cc3ccccc3F)CC2)c1 | -2 | -2 | 60* | 0 | -10 | -4
CC1=C2[C@H]3OC(=O)[C@@H](C)[C@@H]3CC[C@@]2(C)C=CC1=O | 2 | -2 | 7 | 0 | / | /
COC(=O)CN1C(=O)C2(C(C#N)=C(N)OC(C)=C2C(=O)OC)c2ccccc21 (stereo not given) | 0 | 13 | 5 | 0 | / | /
N#CCCn1cc(C(=O)Nc2ccc(I)cc2)c(-c2ccccc2)n1 | 1 | 0 | 8 | 0 | / | /
COc1ccc(O)c(CN2CCN(Cc3ccc(Cl)cc3)CC2)c1 | -1 | -7 | 7 | 0 | / | /
